# Data published in PubChem BioAssay (NCI).
# Compounds without any hit were thinned out: in the full panel of roughly 83,000, 20% have a hit.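 In brief: 96-well plates, 48 h treatment, single concentration, percent growth endpoint.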 Values without a mark were called inactive. Active and inactive are the calls of the source.
# System: SNB-75 CNS
# Experiment: NCI-60 one-dose screen, 48 h (100 = growth as untreated, 0 = no growth, -100 = all killed)
# Conditions: 10 µM unless noted
# Method: Growth inhibition of the SNB-75 human tumor cell line is measured as a screen for anti-cancer activity. Cells are grown in 96 well plates and exposed to the test compound for 48 hours. Compounds are tested at a single concentration, which is 10^-5 M for most compounds. The reported endpoint is percent growth (GI% or GIPRCNT), where numbers from 0 - 100% represent growth inhibition, and numbers from -100% - 0 represent cell death. For example, a value of 40 represents 60% growth inhibition. A value of 0 means no net growth occurred over the course of the experiment. A value of -40 indicates 40% of cells at the beginning of the experiment died by the end of the experiment. A value of -100 means all cells are dead at the end of the experiment.
# NCI-60 Human Tumor Cell Lines Screen was performed using the standard one-dose NCI protocol, which is described in more detail at https://dtp.cancer.gov/discovery_development/nci-60/default.htm.
# Compounds with GIPRCNT values below 10 were considered active. Activity score was based on GIPRCNT using the following formula: […]
# Score is 0 for GIPRCNT values of 100 or above, 50 for GIPRCNT values of 0, and 100 for GIPRCNT values of -100.
row,Compound,growth
1,CCOC(=O)c1ccc(Nc2ncnc3ccc(NC(=O)c4ccccc4)cc23)cc1,77.9%
2,CC(C)(C)c1ccc2oc(=O)n(SC(Cl)(Cl)Cl)c2c1,98.1%
3,Cc1cc(C)nc(NS(=O)(=O)c2ccc(Nc3ccc4c5c(n(CCCN(C)C)c(=O)c4c3)-c3ccccc3C5=O)cc2)n1,79.5%
4,COC1=CC2C=C(C3N(c4ccccc4)NC(=O)[C@@H]4CCCN34)C(=O)NC2C=C1 (stereo not given in full),85%
5,O=C1CCc2ccccc2N1,78.1%
6,CCCCCCN1C(=O)CN=C1Nc1ccc2cc3ccc(NC4=NCC(=O)N4CCCCCC)cc3nc2c1,61.7%
7,COc1cc(C2=N/C(=C\c3cc4ccccc4nc3Oc3ccccc3)C(=O)N2C(=N)N)cc(OC)c1OC,6.51% (active)
8,C#CC[C@@H]1C[C@]2(C)[C@H]3CC[C@@H]4[C@H]5[C@H](C(=C)C)CC[C@]5(C(=O)O)CC[C@@]4(C)[C@]3(C)CC[C@H]2C(C)(C)[C@H]1O,-8.42% (active)
9,Nc1c(C(=O)Nc2ccccn2)sc2nc3c(cc12)C(=O)CCC3,8.84% (active)
10,Cn1cc(-c2ccc3c(c2)ncn3-c2ccc(CC(=O)Nc3cc(C(C)(C)C)on3)cc2)cn1,-20.6% (active)
11,C=C1C(=O)O[C@H]2[C@H]1CC/C(COC(=O)CCCCCCCCC(=O)OC/C1=C/CC[C@@]3(C)O[C@H]3[C@H]3OC(=O)C(=C)[C@@H]3CC1)=C\CC[C@@]1(C)O[C@@H]21,58.4%
12,O=C1CC(c2ccc(O)c(O)c2)Oc2cc(O)c([C@@H]3O[C@H](CO)[C@@H](O)[C@H](O)[C@H]3O)c(O)c21 (stereo not given in full),102%
13,O=C(Nc1cc(Br)ccn1)c1cc2cc(Nc3nc(-c4ccccc4)nc4ccccc34)ccc2oc1=O,92.3%
14,C=C(C)[C@@H]1CC[C@]2(C(=O)O)CC[C@]3(C)[C@H](CC[C@@H]4[C@@]5(C)C[C@@H](CC#Cc6ccccc6C)C(=O)C(C)(C)[C@@H]5CC[C@]43C)[C@@H]12,58.1%
15,COc1ccc(-c2cc(C(=O)N3N=C(c4ccc(N)cc4)CC3c3ccc(OC)cc3)c3cc(OC)ccc3n2)cc1 (stereo not given),70.3%
16,N#Cc1c(-c2ccc(F)cc2)nc(N/N=C/c2c[nH]c3ccccc23)nc1N1CCOCC1,62.5%
17,O=C(O)C(C(=O)O)c1cccc2ccccc12,99.3%
18,C=C1C(=O)O[C@H]2[C@H]1CC/C(COC(=O)CCCCCCCC(=O)OC/C1=C/CC[C@@]3(C)O[C@H]3[C@H]3OC(=O)C(=C)[C@@H]3CC1)=C\CC[C@@]1(C)O[C@@H]21,68%
19,CC(=O)c1ccc(NC(=O)CSc2nnc(-c3cc(-c4ccc(C)cc4)nc4ccccc34)o2)cc1,62.1%
20,CC(C)NS(=O)(=O)c1cccc(-c2ccc3c(=O)n(CCCN)c4c(c3c2)C(=O)c2ccccc2-4)c1,82.3%

row,Compound,growth
1,CCCn1c2cc(OCc3cn(-c4ccc(Cl)cc4)nn3)ccc2c2ccnc(C)c21,92.5%
2,COc1ccc2c(c1)OC13Oc4cc(OC)ccc4C=C1CCCCC3=C2,89.8%
3,CC(C)(C)CC(C)(C)Cc1ccc(OCCOCC[N+](C)(C)Cc2ccccc2)cc1,-9% (active)
4,CN1C(=O)c2cc(Cl)nc3c(NC(=O)c4cccc(Cl)c4)c(Cl)c(NC(=O)c4cccc(Cl)c4)c1c23,75.3%
5,O=C1C(Cl)=C(NCCCN(CCCNC2=C(Cl)C(=O)c3ccccc3C2=O)C2=C(Cl)C(=O)c3ccccc3C2=O)C(=O)c2ccccc21,104%
6,Cc1ccc(C(=O)/C(=C/c2ccc([N+](=O)[O-])cc2)S(=O)Cc2ccccc2)cc1 (stereo not given),43.4%
7,O=C(/C(=C/c1ccc([N+](=O)[O-])cc1)SCc1ccccc1)c1ccc(Cl)cc1,85%
8,CCCCc1n(Cc2ccc3ccccc3n2)cc[n+]1Cc1ccc2ccccc2c1,15.7%
9,C=C1C(=O)O[C@H]2[C@H]1CC/C(COC(=O)Nc1nc3ccccc3[nH]1)=C\CC[C@@]1(C)O[C@@H]21,75.7%
10,CN(C)CCCn1c2c(c3cc(-c4ccco4)ccc3c1=O)C(=O)c1ccccc1-2,62.4%
11,COC(=O)/C=C/c1cc(OC(C)=O)c2c(c1)C(C(=O)OC)C(c1ccc(OC(C)=O)c(OC(C)=O)c1)O2 (stereo not given),46.3%
12,CCc1c(C(=O)N[C@@H](C(=O)OCc2ccccc2)C(C)O)[nH]c2ccc(Cl)cc12 (stereo not given in full),19.9%
13,NS(=O)(=O)c1ccc(N2Cc3cc(Cl)ccc3OC3=C2C(=O)N(CC2CCCCC2)C3=O)cc1,-98.4% (active)
14,CCCS(=O)(=O)Nc1ccc(F)c(C(=O)c2c[nH]c3ncc(-c4ccc(OCCCC5CCCCN5)nc4)cc23)c1F (stereo not given),19.4%
15,CNS(=O)(=O)c1cccc(-c2ccc3c4c(n(C)c(=O)c3c2)-c2ccccc2C4=O)c1,65.9%
16,COC(=O)[C@]1(C)CCC[C@]2(C)[C@H]3C[C@H]4C(C(C)C)=C[C@]3(CC[C@H]21)[C@@H]1C(=O)N(CCC#N)C(=O)[C@@H]14,93%
17,C=C1C(=O)O[C@H]2[C@H]1CC/C(COC(=O)/C=C/c1cccnc1)=C\CC[C@@]1(C)O[C@@H]21,72.2%
18,CCCCn1c(=O)c(/C=C/C(=O)/C=C/c2cc3ccccc3n(CCCC)c2=O)cc2ccccc21,48.8%
19,N#Cc1c(-c2ccc(F)cc2)nc(N=Nc2c(O)[nH]c3ccccc23)nc1N1CCOCC1,22.5%
20,C#C[C@@]1(O)[C@@H](CO)O[C@@H](n2cc(-c3ccco3)c3c(N)ncnc32)[C@@H]1O,14.6%
